Several values for one entry are separate records, joined by “and”; a condition that tells them apart may be missing. Equal entries are not always repeated. Compounds without any hit were thinned out: in the full panel of roughly 83,000, 20% have a hit.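 Testing used 96-well plates and a 48-hour single-concentration exposure. Example: -40 means 40% of the starting cells died.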 Activity calls are given as the source filed them.
What follows are compounds tested on UO-31 renal (assay: NCI-60 one-dose screen, 48 h (100 = growth as untreated, 0 = no growth, -100 = all killed)). Settings: 10 µM unless noted.
Method: Growth inhibition of the UO-31 human tumor cell line is measured as a screen for anti-cancer activity. Cells are grown in 96 well plates and exposed to the test compound for 48 hours. Compounds are tested at a single concentration, which is 10^-5 M for most compounds. The reported endpoint is percent growth (GI% or GIPRCNT), where numbers from 0 - 100% represent growth inhibition, and numbers from -100% - 0 represent cell death. For example, a value of 40 represents 60% growth inhibition. A value of 0 means no net growth occurred over the course of the experiment. A value of -40 indicates 40% of cells at the beginning of the experiment died by the end of the experiment. A value of -100 means all cells are dead at the end of the experiment.
NCI-60 Human Tumor Cell Lines Screen was performed using the standard one-dose NCI protocol, which is described in more detail at https://dtp.cancer.gov/discovery_development/nci-60/default.htm.
Compounds with GIPRCNT values below 10 were considered active. Activity score was based on GIPRCNT using the following formula: […]
Score is 0 for GIPRCNT values of 100 or above, 50 for GIPRCNT values of 0, and 100 for GIPRCNT values of -100.

| Structure (SMILES) | growth |
| --- | --- |
| c1ccc(CNCCNCc2ccccc2)cc1 | 79.4% (inactive) |
| Cl | 87.1% (inactive) |
| O=C1CSC2=NCCN12 | 84.6% (inactive) and 90.1% (inactive) |
| O=c1n(CC2CO2)c(=O)n(CC2CO2)c(=O)n1CC1CO1 (stereo not given) | 38.2% (inactive) |
| O=C1C=C(Nc2ccccc2)c2ccccc2C1=O | 65.1% (inactive) and 79.9% (inactive) |
| COc1cc(C(O)C2C(=O)OCC2C2(c3ccc4c(c3)OCO4)SCCCS2)cc(OC)c1OC (stereo not given) | 93.2% (inactive) |
| O=c1[nH]cnc2c1ncn2C1OC(CO)C(O)C1O (stereo not given) | 113% (inactive) and 102% (inactive) and 55.3% (inactive) |
| Nc1nc(N)c2[nH]cnc2n1 | 86.9% (inactive) |
| CC1=C/C(O)CC(=O)Cc2nc(co2)C(=O)N2CCC=C2C(=O)OC(C(C)C)C(C)/C=C\C(=O)NC/C=C\1 (stereo not given) | 75.1% (inactive) |
| CCCCCCCCCCCCCCCCC(C(=O)O)C(O)(CC(=O)O)C(=O)O (stereo not given) | 98.7% (inactive) and 59.3% (inactive) |
| CC(=O)OCC1OC(OC(C)=O)C(OC(C)=O)C(OC(C)=O)C1OC(C)=O (stereo not given) | 79.8% (inactive) and 94.2% (inactive) |
| CCc1cc(C)cc(O)c1 | 77.3% (inactive) |
| CC(C)NCC(O)c1ccc(O)c(O)c1 (stereo not given) | 82.6% (inactive) and 106% (inactive) and 76.1% (inactive) |
| CN1CNC(=O)NC1 | 98.5% (inactive) and 87.6% (inactive) |
| O=C(O)CCCl | 97% (inactive) |
| CC(C)NC(=O)N/C=C(\C#N)C(N)=O | 87.8% (inactive) |
| O=C(/C=C/c1ccccc1)c1ccccc1 | 79.3% (inactive) |
| O=C(Cc1ccccc1)c1ccc(O)c(Cl)c1 | 36.5% (inactive) |
| Nc1cc(N)c(N)cc1N | -0.0578% (active) |
| O=C(CO)C(O)C(O)C(O)C(O)CO (stereo not given) | 97.8% (inactive) and 96.6% (inactive) |

| Structure (SMILES) | growth |
| --- | --- |
| CCCCOc1ccc(Nc2cc(Cl)ccc2C(=O)O)cn1 | 6.77% (active) and 86.2% (inactive) |
| COc1ccc2cc1Oc1ccc(cc1)C[C@H]1c3cc(c(OC)cc3CCN1C)Oc1c(OC)c(OC)cc3c1[C@H](C2)N(C)CC3 | 3.4% (active) |
| Cc1cc2ccccc2cn1 | 83.2% (inactive) and 82.6% (inactive) |
| CC(=O)NCC(=O)c1ccc([N+](=O)[O-])cc1 | 80.5% (inactive) |
| Fc1ccc([I+]c2ccc(F)cc2)cc1 | 74.6% (inactive) |
| CC1(C)COC(=S)N1 | 90.7% (inactive) |
| CCCCCCCCCCCCCCCc1ccc(N)c(OC2OC(CO)C(O)C(O)C2O)c1 (stereo not given) | 57.6% (inactive) |
| OC1COC(OCc2ccccc2)C(O)C1O (stereo not given) | 81.9% (inactive) |
| O=C1c2c(O)ccc(O)c2C(=O)c2c(NCCNCCO)ccc(NCCNCCO)c21 | -63.5% (active) and -53.9% (active) |
| ClCCOCCOc1ccc(C2CCCCC2)cc1 | 99.5% (inactive) |
| CC(=O)OC(C)C(=O)NCC(C)O (stereo not given) | 82.4% (inactive) |
| CCCCNc1ccc(Nc2ccccc2)cc1 | 86.6% (inactive) |
| Cc1cc(-c2cc(C)c(O)c(C)c2)cc(C)c1O | 77.1% (inactive) |
| O=[N+]([O-])c1cccc(SSc2cccc([N+](=O)[O-])c2)c1 | 86.5% (inactive) |
| C#CCOC(=O)Nc1ccccc1 | 97.7% (inactive) |
| CC(C)(O)C(=O)O | 95.2% (inactive) |
| CN(C)CC1CCCCCC(CN(C)C)C1=O (stereo not given) | 10.5% (inactive) |
| O=C1OC(c2ccccc2)=N/C1=C\c1ccccc1 | 95.2% (inactive) |
| Cc1cc(-c2ccc(N=Nc3ccc4c(S(=O)(=O)O)cc(S(=O)(=O)O)c(N)c4c3O)c(C)c2)ccc1N=Nc1ccc2c(S(=O)(=O)O)cc(S(=O)(=O)O)c(N)c2c1O | 74.1% (inactive) |
| c1ccc2c(c1)OC1OC2Oc2ccccc21 | 90.1% (inactive) |
